# Screening results (PubChem)
# GLP1R cytotox = cytotoxic in the GLP-1 receptor inverse agonist counter-screen; HEK293 cAMP-luciferase reporter cells, luminescence, 24 h; Potency, µM (doses to about 38.3 µM), usual class: inhibitors; 410,000 tested, 0.13% active; AID 624418;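 note: loss of luciferase light is scored as toxicity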
#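 Luminescence readout: signal drop marks cytotoxicity. Plated cells grew 12 h at 37 °C, 5% CO2, received 23 nL compound for 24 h, then got luciferase reagent, read after 12 min at RT.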
# KCNH2 WT inh = blocks the wildtype human KCNH2 potassium channel; Q12809; U2OS, BacMam KCNH2, thallium flux FluxOr; stronger effect = lower value; activity change, % at 1.84 µM; 340,000 tested, 0.37% active; AID 720551;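 active = maximum activity change below -70%; inconclusive = maximum activity change between -70% and -50%; inactive = maximum activity change above -50%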
# Target sequence (Q12809 whole entry, looked up): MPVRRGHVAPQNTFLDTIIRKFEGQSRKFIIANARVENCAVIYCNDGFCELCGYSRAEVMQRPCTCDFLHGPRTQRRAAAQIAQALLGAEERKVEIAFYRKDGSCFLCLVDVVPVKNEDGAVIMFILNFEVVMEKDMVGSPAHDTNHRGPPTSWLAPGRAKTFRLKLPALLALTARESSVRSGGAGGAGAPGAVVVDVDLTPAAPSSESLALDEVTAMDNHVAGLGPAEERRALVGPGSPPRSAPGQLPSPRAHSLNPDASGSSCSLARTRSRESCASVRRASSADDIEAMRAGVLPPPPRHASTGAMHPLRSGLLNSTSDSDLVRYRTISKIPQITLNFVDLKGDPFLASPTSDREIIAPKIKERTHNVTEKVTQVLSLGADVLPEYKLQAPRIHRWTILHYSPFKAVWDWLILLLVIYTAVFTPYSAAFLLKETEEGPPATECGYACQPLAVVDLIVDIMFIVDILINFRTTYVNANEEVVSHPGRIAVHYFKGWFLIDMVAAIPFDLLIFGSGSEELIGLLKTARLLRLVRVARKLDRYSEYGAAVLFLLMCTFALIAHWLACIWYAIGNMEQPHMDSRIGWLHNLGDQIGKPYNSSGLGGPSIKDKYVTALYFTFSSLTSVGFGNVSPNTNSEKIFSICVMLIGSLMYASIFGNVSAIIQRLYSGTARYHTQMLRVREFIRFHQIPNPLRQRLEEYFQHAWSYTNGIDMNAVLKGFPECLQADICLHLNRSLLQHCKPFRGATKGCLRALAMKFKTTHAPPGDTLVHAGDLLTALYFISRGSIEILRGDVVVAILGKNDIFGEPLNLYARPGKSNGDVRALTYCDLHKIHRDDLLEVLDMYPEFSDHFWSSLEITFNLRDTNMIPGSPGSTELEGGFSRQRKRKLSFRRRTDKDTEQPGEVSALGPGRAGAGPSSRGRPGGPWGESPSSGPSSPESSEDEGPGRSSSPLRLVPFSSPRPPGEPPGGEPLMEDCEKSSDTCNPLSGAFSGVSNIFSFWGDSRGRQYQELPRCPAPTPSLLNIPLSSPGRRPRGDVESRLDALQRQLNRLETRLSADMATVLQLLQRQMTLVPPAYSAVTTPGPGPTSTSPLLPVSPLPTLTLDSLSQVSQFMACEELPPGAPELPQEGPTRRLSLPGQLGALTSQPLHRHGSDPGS
#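 U2OS cells were transduced with wild-type KCNH2 virus (2.03 x 10^8 / mL) for 4 h at room temperature, then cultured overnight at 37 C. Thallium flux was read with FluxOr dye. Rate constants were normalized to DMSO controls.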
# GLS inh = inhibitors of human glutaminase (GLS); O94925; GLS enzymatic activity, qHTS titration; Potency, µM (series often up to 45.5 µM), most hits filed as inhibitors; 410,000 tested, 0.21% active; AID 624170
#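 Enzyme dispensed in phosphate buffer (45 mM, pH 8.2, 0.02% Tween-20), compounds pinned in, then 1 mM L-glutamine solution and the glutamate oxidase–HRP–Amplex Red mix added; fluorescence read immediately and again after 30 min at room temperature.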
# KCNH2 3.1 inh = inhibitors of human KCNH2 3.1 potassium channel isoform; 340,000 tested, 0.95% active; activity change, % (tested at about 1.8 µM); U2OS KCNH2 3.1, thallium flux FluxOr; stronger effect = lower value;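 active = maximum activity change below -70%; inconclusive = maximum activity change from -70% to -50%; inactive = maximum activity change above -50%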;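 note: thallium influx rate constant from kinetic fluorescence after stimulation buffer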
#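 Normalized rate constant (relative to positive and negative DMSO controls) derived from a 2 min kinetic fluorescence read after stimulation; U2OS cells expressing the 3.1 isoform via virus at 1.77 x 10^8 /mL.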
# GLP1R ag = agonists of human GLP-1 receptor; P43220; HEK293 GLP-1R CRE-luciferase, luminescence, 4-6 h; cells express a hypersensitive GLP-1R form; 380,000 tested, 0.007% active; Potency, µM (top dose mostly 45.6 µM), usual class: activators
# GLP-1R inv ag = inverse agonists of human GLP-1 receptor. P43220. HEK293 GLP-1R CRE-luciferase, luminescence, 24 h; GLP-1R form is constitutively active. Potency, µM (top dose mostly 38.3 µM), actives largely listed as inhibitors. 410,000 tested, 1.6% active; note: nearly all actives have a fitted effect of over 55% in size
#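 GLP-1R inverse agonism mode: basal reporter luminescence in engineered HEK293 cells measured after one day of compound exposure at 37 deg C, with a 12 min room-temperature detection step.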
# Numbers stand for hits; . = inactive; ? = inconclusive; / = no result shown; [ ] = remark or other dose. In the library only some 2.8% were active in any assay of this set; here they are far more common. Unless noted, calls come from the whole dose curve; as a rule, active = well fitted curve in the direction sought with a large enough effect; inconclusive = small, poorly fitted or top-dose-only effect, or another doubt; inactive = no such curve, though single readings can be large; an effect the other way counts as inactive or inconclusive.
SMILES,GLP1R cytotox,KCNH2 WT inh,GLS inh,KCNH2 3.1 inh,GLP1R ag,GLP-1R inv ag
Cc1cccc(NC(=O)c2cccc(Cn3cc(Br)c([N+](=O)[O-])n3)c2)c1C,.,.,.,.,.,10µM
Cc1ccc(CCNc2nc3c(S(=O)(=O)c4ccc(C)cc4)nnn3c3ccsc23)cc1,.,/,?,/,/,.
Cc1cc(Cl)c2oc(C(=O)N3CCN(c4ccncc4)CC3)c(C)c2c1,.,-138,.,.,.,?
CCOc1ccc(S(=O)(=O)N2CCC(C(=O)N3CCN(c4ccccc4F)CC3)CC2)cc1C,.,.,.,.,.,5.6µM
Cc1ccccc1NC(=O)c1cccc(Cn2cc(Br)c([N+](=O)[O-])n2)c1,.,.,.,.,.,?
O=C(NC1CCCCC1)N1CCC(n2c(=O)[nH]c3ccccc32)CC1,.,.,.,.,.,.
COc1ccccc1C(=O)NC1(C(F)(F)F)C(=O)Nc2c1c(=O)[nH]c(=O)n2-c1ccc(F)cc1 (configuration not stated),.,/,.,/,.,.
Clc1ccc(CN2CCC(c3nc4ccc(Cl)cc4[nH]3)CC2)cc1,?,-96,.,-97,.,7.9µM
O=C(NC(=S)N(CCc1ccccc1)CCc1ccccc1)c1ccco1,.[1.53 µM],-123.1,.,.,.,?
COc1ccccc1N1C(=O)C=C(Sc2nc(C)cc(C)n2)C1=O,.,.,7.9µM,.,.,.
CCC(=O)Nc1ccnc(-c2cccnc2)n1,.,.,.,-108,.,.
Cc1nn2c(=O)cc(COC(=O)c3ccc(NC(=O)c4ccc(C(C)(C)C)cc4)cc3)nc2s1,.,/,.,/,/,.
NC(=O)c1sc2nc3c(c(-c4ccco4)c2c1N)CCC3,.,.,.,.,.,?
CCN(CC(=O)NCc1ccc(Cl)cc1)C(=O)COc1cccc(Cl)c1,.,.,.,.,.,?
CC1CC(C)CN(CCOc2ccc(Br)cc2)C1 (configuration not stated),.,.,.,-96,.,.
CCc1ccccc1NC(=O)NC(C)c1ccc2c(c1)OCO2 (configuration not stated),.,.,.,.,.,?
Cc1cccc(NNC(N)=S)c1,.,.,?,.,.,.
CC(Oc1ccc(Br)cc1)C(=O)Nc1ccc(S(=O)(=O)N(C)C2CCN(C)CC2)cc1 (configuration not stated),.,.,.,.,.,2.82µM
COc1cc(NC(=O)N2CCc3nc(Nc4cc(Cl)cc(Cl)c4)ncc3C2)cc(OC)c1OC,?,/,.,/,.,10µM
CC(=O)Nc1ccc(NC(=O)CCCSc2nc3ccccc3[nH]2)cc1,.,.,.,?,.,.
Cc1cc(/C=C2\SC(=S)N(C)C2=O)c(C)n1-c1cccc(O)c1,.,.,.,.,.,2.8µM
CS(=O)(=O)c1ncc(Cl)c(C(=O)N(Cc2ccc(Cl)cc2)Cc2ccco2)n1,?,/,.,/,/,8.9µM
CN(CC(=O)Nc1ccc(F)cc1)C(=O)C1CCN(C(=O)Nc2ccccc2)CC1,.,.,.,.,.,.
Cc1nn(C)c(Nc2ccc(Br)cc2)c1Br,.,.,?,.,.,?
CCOC(=O)c1ccc(/C=C2/C=C(c3ccccc3)N(c3ccc(Cl)c(C(=O)O)c3)C2=O)cc1,.,.,.,.,.,10µM
SMILES,GLP1R cytotox,KCNH2 WT inh,GLS inh,KCNH2 3.1 inh,GLP1R ag,GLP-1R inv ag
OCCNC(=S)Nc1ccc2c(c1)OCCO2,.,.,?,.,.,.
COc1cc2c(cc1NC(=O)C(C)NCc1ccccc1)oc1ccccc12 (configuration not stated),.,.,.,.,.,11.2µM
CCS(=O)(=O)N1CC(=O)N(c2cc(C)cc(C)c2)C(C)(C(=O)NC2CCCCC2)C1 (configuration not stated),.,/,.,/,/,.
CCC(=O)N1CCCc2cc(S(=O)(=O)N3CCC(C(=O)Nc4ccc(C#N)cc4)CC3)ccc21,.,/,.,/,/,.
CC1CCC(NC(=O)CCNS(=O)(=O)c2ccc3c(c2)CCC(=O)N3)CC1 (configuration not stated),.,.,.,.,.,.
O=C(CCn1c(=O)c2cccn2c2ccc(F)cc21)NCc1ccccc1F,.,/,.,/,/,.
O=C(Cn1c(=O)cnc2ccccc21)N1CCN(S(=O)(=O)c2ccccc2Br)CC1,.,.,.,.,.,.
O=C(CCc1cn(Cc2ccccc2Cl)c2ccccc12)NC1CCCCC1,.,/,.,/,/,10µM
N/C(=N\S(=O)(=O)c1cc(C(F)(F)F)cc(C(F)(F)F)c1)c1ccc(Cl)cc1,?,.,.,.,.,2.5µM
COC(=O)c1[nH]c2ccc(C)cc2c1NC(=O)CN1CCN(c2ccccc2)CC1,?,.,.,.,.,10µM
Cc1ccc(CN2C(=O)CSC2c2ccc(F)cc2)cc1 (configuration not stated),.,.,.,.,.,?
CCOc1ccc(C(=O)CCC(=O)N(CC)CC(=O)NCc2ccc(Cl)cc2)cc1,.,-160,.,.,.,.
COc1ccc(N(Cc2cccs2)C(=O)Nc2cccc(Cl)c2)cc1,.,/,.,/,/,10µM
CN(C)CCCNc1nc2sc3c(c2c(=O)n1CCc1ccccc1)CCCCC3,?,.,.,.,.,3.2µM
Cc1ccn2c(Cc3ccccc3)c(-c3ccc(Br)cc3)nc2c1,.,.,.,-74,.,?
COc1ccc(C(=O)N/C(=C\c2cn(C)c3ccccc23)C(=O)N2CCOCC2)cc1,.,.,.,.,.,.
COc1ccc(C(CNC(=O)c2cc3c(s2)CCC(C)C3)N2CCCC2)cc1 (configuration not stated),?,.,.,.,.,?
O=C(Nc1cccc(-c2csc(Nc3ccccc3)n2)c1)c1ccccc1,.,.,.,-78.8,.,8.91µM
COc1ccc(Nc2nc(N)nc(CN3CCN(c4ccc(F)cc4)CC3)n2)cc1,.,.,.,-77,.,?
Cc1ccc2nc(-c3ccncc3)c(NC3CCCC3)n2c1,.,.,.,.,.,?
O=[N+]([O-])c1ccc(NC(c2ccccc2)c2ccc3cccnc3c2O)cc1 (configuration not stated),.,.,.,-71,.,?
